Inconclusive results are not listed. Active and inactive are the calls of the source. Unless noted, calls follow the shape of the dose curve; as a rule, active = well fitted curve in the direction sought with a large enough effect in the repeat runs; inconclusive = weak or mixed curves; inactive = no such curve, though single readings can be large; an effect the other way counts as inactive or inconclusive.
Tests used:
[1] = qHTS assay for identifying genotoxic compounds that show differential cytotoxicity against isogenic chicken DT40 cell lines with known DNA damage response pathways - wild type cell line (AID 743012); also: nearly all actives have a fitted effect of over 60% in size; also: potency is read from the fitted curve at half-maximal effect
Procedure, shortened: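 Endpoint: CellTiter-Glo luminescence, 30 min RT. Cells: wild type DT40, 300/well. Exposure: compounds in DMSO, 40 h, 37 C/5% CO2, after ~0.5 h pre-incubation.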

[2] = qHTS assay for identifying genotoxic compounds that show differential cytotoxicity against isogenic chicken DT40 cell lines with known DNA damage response pathways - Rev3 mutant cell line (AID 743014); also: nearly all actives have a fitted effect of over 55% in size; also: potency is read from the fitted curve at half-maximal effect
[3] = qHTS assay for identifying genotoxic compounds that show differential cytotoxicity against isogenic chicken DT40 cell lines with known DNA damage response pathways - Rad54/Ku70 mutant cell line (AID 743015); also: nearly all actives have a fitted effect of over 60% in size; also: potency is read from the fitted curve at half-maximal effect
[4] = qHTS assay to identify small molecule antagonists of the androgen receptor (AR) signaling pathway - cell viability counter screen (AID 743033; also: nearly all actives have a fitted effect of over 45% in size)
[5] = qHTS assay to identify small molecule antagonists of the androgen receptor (AR) signaling pathway using the MDA cell line - cell viability counter screen (AID 743041; also: nearly all actives have a fitted effect of over 45% in size)
Procedure, shortened: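 Using the breast carcinoma line MDA-kb2 AR-luc, test chemicals were co-incubated with R1881 for 16 h; CellTiter-Fluor reagent, added at 15.5 h, provided a fluorescence measure of live cells.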

[6] = qHTS assay to identify small molecule antagonists of the thyroid receptor (TR) signaling pathway - cell viability counter screen (AID 743064); also: nearly all actives have a fitted effect of over 50% in size; also: potency is read from the fitted curve at half-maximal effect
Procedure, shortened: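 In-well cytotoxicity read by CellTiter-Fluor (30 min, 37 C) following 23.5 h exposure of GH3 cells bearing a TRE-luciferase sensor. Compounds were added alongside 1 nM (final) T3 to drive TR transactivation.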

[7] = test system: thyroid hormone receptor (rat, GH3 cells); test: qHTS assay to identify small molecule agonists of the thyroid receptor (TR) signaling pathway (AID 743066; calls by dose curve)
[8] = qHTS assay to identify small molecule antagonists of the estrogen receptor alpha (ER-alpha) signaling pathway - cell viability counter screen (AID 743074; calls by dose curve; also: nearly all actives have a fitted effect of over 45% in size)
[9] = molecular target: Estrogen receptor (Homo sapiens) (UniProt P03372); test: qHTS assay to identify small molecule agonists of the estrogen receptor alpha (ER-alpha) signaling pathway (AID 743075; calls by dose curve)
Chain of Estrogen receptor (Homo sapiens) (P03372 whole entry, looked up): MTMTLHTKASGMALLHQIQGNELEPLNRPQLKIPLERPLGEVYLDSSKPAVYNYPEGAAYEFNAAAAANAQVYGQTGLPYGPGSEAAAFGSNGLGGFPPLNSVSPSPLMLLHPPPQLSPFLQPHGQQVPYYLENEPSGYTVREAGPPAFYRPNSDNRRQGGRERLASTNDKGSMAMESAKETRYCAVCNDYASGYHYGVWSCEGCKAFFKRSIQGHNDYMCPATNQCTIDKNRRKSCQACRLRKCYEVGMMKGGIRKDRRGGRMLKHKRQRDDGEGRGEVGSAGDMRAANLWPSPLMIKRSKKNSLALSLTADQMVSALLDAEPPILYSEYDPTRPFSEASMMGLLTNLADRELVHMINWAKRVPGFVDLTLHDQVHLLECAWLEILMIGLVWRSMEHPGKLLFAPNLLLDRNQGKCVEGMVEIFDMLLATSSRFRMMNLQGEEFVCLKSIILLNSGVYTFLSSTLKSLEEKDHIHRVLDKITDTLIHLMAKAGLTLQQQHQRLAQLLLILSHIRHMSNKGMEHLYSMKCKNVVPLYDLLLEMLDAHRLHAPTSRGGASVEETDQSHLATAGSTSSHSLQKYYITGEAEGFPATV

[10] = qHTS assay to identify small molecule antagonists of the estrogen receptor alpha (ER-alpha) signaling pathway using the BG1 cell line (AID 743080; calls by dose curve;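 also: BG1 cells stimulated with 17beta-estradiol alongside compound; series mostly up to about 70 µM; nearly all actives have a fitted effect of over 25% in size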)
Procedure, shortened: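 After 5 days in phenol-red-free 10% charcoal-stripped FBS medium, BG1-Luc-4E2 cells were seeded, left 24 h at 37 C, co-treated with compounds and 17beta-estradiol for 21.5 h, then assayed for viability and luciferase.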

[11] = qHTS assay to identify small molecule antagonists of the estrogen receptor alpha (ER-alpha) signaling pathway using the BG1 cell line - cell viability counter screen (AID 743081);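 also: compound given together with 17beta-estradiol as the ER stimulus; nearly all actives have a fitted effect of over 45% in size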; also: potency is read from the fitted curve at half-maximal effect
Aromatase (Homo sapiens) = Aromatase (Homo sapiens) (UniProt P11511); test: qHTS assay to identify aromatase inhibitors (AID 743083); also: series mostly up to about 70 µM; nearly all actives have a fitted effect of over 55% in size
Chain of Aromatase (Homo sapiens) (P11511 whole entry, looked up): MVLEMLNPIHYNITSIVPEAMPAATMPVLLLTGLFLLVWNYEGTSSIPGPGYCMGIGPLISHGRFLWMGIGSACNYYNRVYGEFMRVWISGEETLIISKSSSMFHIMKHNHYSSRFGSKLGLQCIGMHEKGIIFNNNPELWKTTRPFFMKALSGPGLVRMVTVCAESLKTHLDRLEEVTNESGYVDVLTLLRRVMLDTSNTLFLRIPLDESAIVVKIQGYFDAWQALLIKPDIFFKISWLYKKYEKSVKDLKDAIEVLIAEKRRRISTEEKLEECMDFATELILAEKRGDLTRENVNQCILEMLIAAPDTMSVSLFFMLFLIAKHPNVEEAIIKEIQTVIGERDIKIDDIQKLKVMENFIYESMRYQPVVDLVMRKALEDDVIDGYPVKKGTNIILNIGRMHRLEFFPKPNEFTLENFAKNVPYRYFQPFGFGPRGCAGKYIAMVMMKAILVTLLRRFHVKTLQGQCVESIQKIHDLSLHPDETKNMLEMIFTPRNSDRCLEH

[12] = molecular target: Androgen receptor (Homo sapiens) (UniProt P10275); test: qHTS assay to identify small molecule antagonists of the androgen receptor (AR) signaling pathway (AID 743035; active = well fitted inhibition curve with a large enough effect in the signal ratio in the repeat runs, not every such curve was filed as active; the % refers to the signal ratio)
Chain of Androgen receptor (Homo sapiens) (P10275 whole entry, looked up): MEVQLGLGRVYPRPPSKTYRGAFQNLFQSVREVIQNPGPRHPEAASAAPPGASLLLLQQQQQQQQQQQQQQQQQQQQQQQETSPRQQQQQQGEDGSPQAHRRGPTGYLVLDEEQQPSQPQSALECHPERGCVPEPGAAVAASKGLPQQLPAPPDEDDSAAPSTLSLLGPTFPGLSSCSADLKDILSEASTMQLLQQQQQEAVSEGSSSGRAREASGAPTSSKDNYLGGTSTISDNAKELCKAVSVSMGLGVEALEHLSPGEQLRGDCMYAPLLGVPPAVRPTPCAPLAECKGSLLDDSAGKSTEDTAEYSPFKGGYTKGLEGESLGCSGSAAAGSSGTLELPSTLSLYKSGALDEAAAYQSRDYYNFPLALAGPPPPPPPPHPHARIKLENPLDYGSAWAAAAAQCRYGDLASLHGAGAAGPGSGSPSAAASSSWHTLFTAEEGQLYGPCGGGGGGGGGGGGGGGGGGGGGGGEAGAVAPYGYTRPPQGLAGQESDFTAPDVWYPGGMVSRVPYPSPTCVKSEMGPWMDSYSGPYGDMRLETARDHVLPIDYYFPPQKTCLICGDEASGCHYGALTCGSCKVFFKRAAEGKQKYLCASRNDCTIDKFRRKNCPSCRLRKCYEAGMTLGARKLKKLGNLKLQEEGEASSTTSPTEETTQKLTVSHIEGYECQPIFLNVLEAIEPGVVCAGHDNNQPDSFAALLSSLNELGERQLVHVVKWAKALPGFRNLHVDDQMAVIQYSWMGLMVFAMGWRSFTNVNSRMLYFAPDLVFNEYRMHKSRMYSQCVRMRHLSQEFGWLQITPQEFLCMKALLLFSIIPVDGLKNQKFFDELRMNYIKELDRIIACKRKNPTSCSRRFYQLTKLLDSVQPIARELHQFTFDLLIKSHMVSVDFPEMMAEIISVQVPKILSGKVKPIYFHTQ
Procedure, shortened: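 R1881 agonist challenge of a HEK293 UAS-beta-lactamase AR reporter line in the presence of compound (16 h, 37C); signal taken as FRET fluorescence after 2 h with LiveBLAzer B/G substrate at room temperature.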

[13] = molecular target: Androgen receptor (Homo sapiens) (UniProt P10275); test: qHTS assay to identify small molecule agonists of the androgen receptor (AR) signaling pathway (AID 743036; active = well fitted activation curve with a large enough effect in the signal ratio in the repeat runs, with a control signal flat, not every such curve was filed as active; the % refers to the signal ratio)
Procedure, shortened: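 Activation was read as beta-lactamase FRET signal from LiveBLAzer B/G substrate, added for 2 h at room temperature. Before that, GeneBLAzer AR-UAS-bla GripTite (HEK293) cells had 16 h compound exposure at 37C.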

[14] = molecular target: Androgen receptor (Homo sapiens) (UniProt P10275); test: qHTS assay to identify small molecule agonists of the androgen receptor (AR) signaling pathway using the MDA cell line (AID 743040; also: nearly all actives have a fitted effect of over 20% in size)
Procedure, shortened: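 Stable MMTV-luciferase reporter in MDA-kb2 cells; note the promoter carries GR as well as AR response elements. 16 h compound treatment, 37C, 0% CO2; ONE-Glo luminescence endpoint.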

[15] = molecular target: Androgen receptor (Homo sapiens) (UniProt P10275); test: qHTS assay to identify small molecule antagonists of the androgen receptor (AR) signaling pathway using the MDA cell line (AID 743042; also: nearly all actives have a fitted effect of over 55% in size)
Procedure, shortened: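 Antagonist mode: compounds plus R1881 agonist added to MDA-kb2 AR-luc cells, incubated 16 h at 37C. Luciferase reporter luminescence quantified, with multiplexed CellTiter-Fluor readout for cell viability.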

[16] = qHTS assay to identify small molecule antagonists of the thyroid receptor (TR) signaling pathway (AID 743065); also: nearly all actives have a fitted effect of over 55% in size; also: potency is read from the fitted curve at half-maximal effect
Procedure, shortened: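 Antagonism measured as loss of luciferase signal in GH3 cells stably carrying a TRE-luciferase reporter, co-treated with compound and T3 (1 nM final) for 23.5 h at 37 C. Viability was read in the same well by CellTiter-Fluor.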

[17] = molecular target: Estrogen receptor (Homo sapiens) (UniProt P03372); test: qHTS assay to identify small molecule antagonists of the estrogen receptor alpha (ER-alpha) signaling pathway (AID 743069; active = well fitted curve in the direction sought with a large enough effect in the signal ratio in the repeat runs, not every such curve was filed as active; the % refers to the signal ratio)
Procedure, shortened: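 Fluorescence intensity from a beta-lactamase FRET substrate served as the read-out. Cells: HEK293 with stably integrated ER-alpha-UAS-bla reporter. Agonist 17beta-estradiol was co-added with compounds; incubation 18 hr at 37C, substrate 2 hr at room temperature.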

[18] = molecular target: Estrogen receptor (Homo sapiens) (UniProt P03372); test: qHTS assay to identify small molecule agonists of the estrogen receptor alpha (ER-alpha) signaling pathway using the BG1 cell line (AID 743079); also: nearly all actives have a fitted effect of over 20% in size; also: potency is read from the fitted curve at half-maximal effect

Measured: Potency

O=c1[nH]c(=O)n([C@H]2C[C@H](O)[C@@H](CO)O2)cc1C(F)(F)F
active: [1] 0.944 µM | [2] 0.133 µM | [3] 0.188 µM
inactive: [4] | [5] | [6] | [7] | [8] | [9] | [10] | [11] | Aromatase (Homo sapiens)

CC(=O)OC(C)OC(C)=O
active: [2] 70.7 µM
not listed: [1] | [3] | [9] | [10] | [17] | [18]
inactive: all other assays above

CN(CCCN1c2ccccc2CCc2ccccc21)CC(=O)c1ccc(Cl)cc1
inactive: [17] | [8] | [9] | [18] | [10] | [11] | Aromatase (Homo sapiens)
active: [2] 13.3 µM | [3] 13.3 µM | [6] 11.9 µM | [16] 26.6 µM

C1CCOC1
inactive: [4] | [5] | [6] | [8] | [11] | Aromatase (Homo sapiens)

C1CSCCS1
inactive: [1] | [2] | [3] | [4] | [5] | [16] | [7] | [8] | [11] | Aromatase (Homo sapiens)

CCCCCCCCCCCCOCCOS(=O)(=O)O
active: [16] 68.6 µM
inactive: [1] | [2] | [4] | [5] | [7] | [8] | [9] | [10] | [11] | Aromatase (Homo sapiens)

CC1CN(c2ccccc2)NC1=O (stereo not drawn)
inactive: [2] | [3] | [4] | [5] | [6] | [16] | [7] | [8] | [11] | Aromatase (Homo sapiens)

CCN(CC)CCNC(=O)COc1ccc(Cl)cc1
not listed: [1] | [6] | [12] | [13] | [14] | [15] | [16]
inactive: all other assays above

CCCCCCCCc1ccc(S(=O)(=O)O)cc1
inactive: [1] | [2] | [3] | [4] | [5] | [6] | [16] | [7] | [11] | Aromatase (Homo sapiens)

O=C(C(Cl)Cl)N1CCOC12CCCCC2
active: [2] 6.86 µM
inactive: [4] | [17] | [8] | [9] | [18] | [10] | [11] | Aromatase (Homo sapiens)

CCN[C@H]1CN(CCCOC)S(=O)(=O)c2sc(S(N)(=O)=O)cc21
not listed: [12] | [13] | [14] | [15] | [16]
inactive: all other assays above

CCCCCCOc1ccc(N)cc1
active: [2] 43.3 µM | [3] 54.5 µM | [18] 9.69 µM
inactive: [4] | [5] | [6] | [7] | [9] | [11]

O=C(O)CN(CCN(CC(=O)O)CC(=O)O)CCN(CC(=O)O)CC(=O)O
active: [1] 18.8 µM | [2] 26.6 µM | [3] 18.8 µM | [6] 26.6 µM
inactive: [4] | [5] | [7] | [8] | [11] | Aromatase (Homo sapiens)

CCCC1CCC(=O)O1 (stereo not drawn)
inactive: [2] | [3] | [4] | [5] | [16] | [7] | [8] | [11] | Aromatase (Homo sapiens)

CCCCCCCOC(=O)CCC
not listed: [1] | [2] | [12] | [13] | [14] | [15]
inactive: all other assays above

O=c1[nH]cnc2c1ncn2[C@@H]1O[C@H](CO)[C@@H](O)[C@H]1O
inactive: [2] | [3] | [4] | [5] | [6] | [16] | [7] | [8] | [11] | Aromatase (Homo sapiens)

CC(=O)Nc1ccc(C)c(Cl)c1
inactive: [1] | [2] | [3] | [4] | [5] | [6] | [7] | [8] | [11] | Aromatase (Homo sapiens)

CCCCCCCCCCCCCCCCOP(=O)([O-])OCC[N+](C)(C)C
inactive: [1] | [2] | [3] | [5] | [8] | [11] | Aromatase (Homo sapiens)

COc1ccccc1N1CCN(CCCNc2cc(=O)n(C)c(=O)n2C)CC1
not listed: [7] | [12] | [13] | [14] | [15] | [16]
inactive: all other assays above

NC1=NCC2c3ccccc3Cc3ccccc3N12 (stereo not drawn)
inactive: [5] | [6] | [7] | [8] | [11] | Aromatase (Homo sapiens)
active: [1] 21.1 µM | [2] 26.6 µM

COc1ccc(S(=O)(=O)Nc2nnc(CC(C)C)s2)cc1
not listed: [1] | [12] | [13] | [14] | [15] | [16]
inactive: all other assays above

CCN(CCCc1ccccc1)CCCc1ccccc1
active: [1] 2.02 µM | [2] 1.27 µM | [3] 2.27 µM
not listed: [12] | [13] | [14] | [15] | [16]
inactive: all other assays above

O=C(O)[C@@H](O)[C@H](O)[C@H](O)[C@@H](O)C(=O)O
inactive: [1] | [2] | [3] | [4] | [5] | [6] | [7] | [8] | [11] | Aromatase (Homo sapiens)

O=[N+]([O-])c1nccn1CO[C@@H](CO)[C@H](O)CO
inactive: [1] | [2] | [3] | [4] | [5] | [6] | [16] | [7] | [11] | Aromatase (Homo sapiens)

NC(=O)Cc1cccc(C(=O)c2ccccc2)c1N
inactive: [2] | [3] | [4] | [5] | [6] | [16] | [7] | [8] | [11] | Aromatase (Homo sapiens)

CC(C)C[C@H](NC(=O)OCC1c2ccccc2-c2ccccc21)C(=O)O
inactive: [2] | [3] | [4] | [5] | [6] | [7] | [8] | [11] | Aromatase (Homo sapiens)

CN(C)CCOc1ccccc1Cc1ccccc1
active: [11] 2.37 µM
inactive: [2] | [4] | [5] | [7] | [8] | Aromatase (Homo sapiens)

CC(=O)OC1C2(C)CCC(C2)C1(C)C (stereo not drawn)
not listed: [3] | [12] | [13] | [14] | [15]
inactive: all other assays above

CC(C)C(=O)OCC(C)(C)C(O)C(C)C (stereo not drawn)
not listed: [6] | [12] | [13] | [14] | [15]
inactive: all other assays above

Source: PubChem BioAssay (Tox21)
